Where “and” joins values, the source holds several entries; their conditions need not be identical. Identical values can stand only once. Counter-ions that a name gives are not always drawn. ± gives the standard deviation of the averaged measurements.
target: PARP1 L713F-nLuc biosensor (HCT116) (UniProt P09874); test: PARP1 L713F-nLuc/akaLuc ratio relative to DMSO control (biosensor stabilization) (fold change); higher = more PARP1 biosensor stabilization (target engagement / stabilizer), active = hit call of the paper; settings: stock concentration (mM; final µM = stock mM x 1): 10; 24 h
Sequence (P09874 whole entry L713F, looked up): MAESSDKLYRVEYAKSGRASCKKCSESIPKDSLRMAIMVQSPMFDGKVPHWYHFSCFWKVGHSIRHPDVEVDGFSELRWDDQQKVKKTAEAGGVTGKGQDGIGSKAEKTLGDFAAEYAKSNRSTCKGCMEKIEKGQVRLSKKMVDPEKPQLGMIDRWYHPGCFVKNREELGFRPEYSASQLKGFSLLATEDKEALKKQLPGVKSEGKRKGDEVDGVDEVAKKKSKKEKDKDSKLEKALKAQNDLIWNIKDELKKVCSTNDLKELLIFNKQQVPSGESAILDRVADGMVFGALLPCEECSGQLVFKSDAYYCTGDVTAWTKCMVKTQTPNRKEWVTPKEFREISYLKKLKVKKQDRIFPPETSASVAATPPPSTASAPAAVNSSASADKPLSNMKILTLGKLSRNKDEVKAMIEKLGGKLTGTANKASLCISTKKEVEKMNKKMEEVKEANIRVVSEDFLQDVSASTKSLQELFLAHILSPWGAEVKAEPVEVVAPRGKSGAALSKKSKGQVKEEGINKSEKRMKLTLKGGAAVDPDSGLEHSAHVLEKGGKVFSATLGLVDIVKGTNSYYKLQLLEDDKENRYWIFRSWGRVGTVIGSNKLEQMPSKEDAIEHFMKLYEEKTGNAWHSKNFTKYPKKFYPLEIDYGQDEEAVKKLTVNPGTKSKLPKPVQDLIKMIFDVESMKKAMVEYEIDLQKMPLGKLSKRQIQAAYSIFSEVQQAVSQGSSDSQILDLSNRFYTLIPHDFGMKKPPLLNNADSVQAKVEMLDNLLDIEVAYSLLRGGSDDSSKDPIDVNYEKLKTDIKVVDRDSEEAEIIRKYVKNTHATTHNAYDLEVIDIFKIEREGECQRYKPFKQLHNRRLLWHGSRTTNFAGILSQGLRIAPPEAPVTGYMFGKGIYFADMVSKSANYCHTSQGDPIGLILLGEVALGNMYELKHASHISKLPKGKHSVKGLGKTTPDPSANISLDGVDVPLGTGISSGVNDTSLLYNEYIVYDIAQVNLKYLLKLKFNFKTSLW

SMILES	PARP1 L713F-nLuc/akaLuc ratio
Cc1cc([C@@H](C)Nc2ccccc2C(=O)O)c2nc(N3CCOCC3)cc(=O)n2c1	0.617 (inactive)
Nc1ncn([C@@H]2O[C@H](CO)[C@@H](O)[C@H]2O)c(=O)n1 [5-Azacytidine]	2.35 (inactive)
COc1cc(C=CC(=O)O)cc(OC)c1O (stereo in doubt) [Sinapinic acid]	0.83 (inactive)
CCS(=O)(=O)N1CCN(c2ccc(Nc3ncc(C(N)=O)c(NC4CC4)n3)cc2)CC1	1.99 (inactive)
Cc1cc(Nc2cc(N3CCN(C)CC3)nc(Sc3ccc(NC(=O)C4CC4)cc3)n2)n[nH]1 [Tozasertib (VX-680, MK-0457)]	0.821 (inactive)
CC(C)N(C(=O)c1cc(F)ccc1Oc1cncnc1N1CC2(CCN(CC3CCC(NS(C)(=O)=O)CC3)CC2)C1)C(C)C (stereo unspecified)	0.677 (inactive)
O=C(c1ccc(C(=O)N2CCC(N3CCCC3)CC2)c(Nc2ccccc2)c1)N1CCC(N2CCCC2)CC1	0.936 (inactive)
Cc1ccc(C(=O)Nc2ccc(S(=O)(=O)O)c3cc(S(=O)(=O)O)cc(S(=O)(=O)O)c23)cc1NC(=O)c1cccc(NC(=O)Nc2cccc(C(=O)Nc3cc(C(=O)Nc4ccc(S(=O)(=O)O)c5cc(S(=O)(=O)O)cc(S(=O)(=O)O)c45)ccc3C)c2)c1 [Suramin (sodium salt)]	0.738 (inactive)
O=C(NCCCN1CCCC1)c1cncc(-c2ccccc2N2CCN(CCc3c[nH]c4ccccc34)CC2)c1	0.537 (inactive)
COc1cc2nccc(Oc3ccc(NC(=O)NC4CC4)c(Cl)c3)c2cc1C(N)=O [Lenvatinib (E7080)]	0.673 (inactive)
C[C@H](Nc1ncnc2nc[nH]c12)c1cc2cccc(Cl)c2c(=O)n1-c1ccccc1 [Duvelisib (IPI-145, INK1197)]	0.838 (inactive)
Cc1ccc(-c2cc(C(F)(F)F)nn2-c2ccc(S(N)(=O)=O)cc2)cc1 [Celecoxib]	1.02 (inactive)
CC1(C)C(=O)NC2=C1C(=O)C(=O)c1ccccc12	0.888 (inactive)
NC(=O)[C@H](CCCN=C(N)CCl)NC(=O)c1ccccc1 [Cl-amidine (hydrochloride)]	0.914 (inactive)
Cc1cc(-c2ccccc2)cc(C(=O)NNS(=O)(=O)c2cccc(O)c2)c1F	1.16 (inactive)
CNc1nc(-c2ccc3c(N)n[nH]c3c2)cc(N2C[C@@H](C(=O)NC3CCCCC3)CC[C@H]2C)n1	0.434 (inactive)

SMILES	PARP1 L713F-nLuc/akaLuc ratio
CN1CCc2c(c3ccccc3n2Cc2ccc(C(=O)NO)cc2)C1 [Tubastatin A (Hydrochloride)]	2.07 (inactive)
O=C(Nc1cc(Cl)cc2c1[nH]c1cnccc12)c1cccnc1	0.723 (inactive)
CCCCCCCCCCCCC/C=C/[C@@H](O)[C@H](CO)NC(=O)CCCCCCC [C8-Ceramide]	0.658 (inactive)
COc1cc2ncnc(Nc3ccc(O)cc3)c2cc1OC	0.842 (inactive)
COc1cc2cc(Oc3ccc4ccc(=O)oc4c3)c(=O)oc2cc1O [Daphnoretin]	0.72 (inactive)
O=C(Nc1c[nH]nc1-c1nc2ccc(CN3CCOCC3)cc2[nH]1)NC1CC1	2.07 ± 0.91
Cc1cc(C(C)Nc2ccccc2)c2nc(N3CCOCC3)cc(=O)n2c1 (stereo unspecified)	0.773 (inactive)
CCCc1cc(C)[nH]c(=O)c1CNC(=O)c1cc(-c2ccc(N3CCN(C)CC3)nc2)nc2c1cnn2C(C)C	1.04 (inactive)
Cc1ccc(OCCSc2ncccn2)c(Br)c1 [ZLN024 (hydrochloride)]	0.863 (inactive)
N#C/C(=C\c1ccc(O)c(O)c1)C(=O)NCc1ccccc1	1.13 (inactive) and 0.936 (inactive)
O=C1COc2c(CCNCCN(C(=O)CCNCCc3ccc(Cl)c(Cl)c3)C3CCCCC3)ccc(O)c2N1	1.16 (inactive)
COc1cc2ncnc(Oc3cccc(NC(=O)Nc4cc(C(C)(C)C(F)(F)F)on4)c3)c2cc1OC	1.02 (inactive)
C#Cc1cccc(Nc2ncnc3cc4c(cc23)OCCOCCOCCO4)c1 [Icotinib]	0.808 (inactive)
COc1cccc(OC)c1C(=O)OCc1cc(O)ccc1O[C@@H]1O[C@H](CO)[C@@H](O)[C@H](O)[C@H]1O [Curculigoside]	0.993 (inactive)
Cn1ncc(Cl)c1-c1cc(C(=O)N[C@H](CN)Cc2cccc(F)c2)sc1Cl [Afuresertib (hydrochloride)]	0.764 (inactive)
